Results: PubChem BioAssay (NCI)
“And” between values parts separate entries of the source, which are not always exact repeats. Equal entries are not always repeated. This is part of a sample that, as a whole, favours compounds with a hit. Of some 79,000 tested, about 15% had one in any assay. More than one record can exist for a structure, and the calls need not agree. The source made the active and inactive calls. Rule as the data show it: active = growth inhibition above about 70%; inactive = the rest.

Tests used:
[1] = NCI Yeast Anticancer Drug Screen. Data for the rad52 strain (AID 147);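 also: 0% = growth of vehicle-treated control cultures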; conditions: S. cerevisiae rad52 mutant growth inhibition, stronger effect = higher value
Summary of the method: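 Inhibition of yeast growth, referenced to vehicle controls, was the measured output for a strain with defective DNA damage repair.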

[2] = NCI Yeast Anticancer Drug Screen. Data for the wt1 strain (AID 149);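 also: 0% = growth of vehicle-treated wt1 cultures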; conditions: S. cerevisiae wt1 strain (SPY 50644) growth inhibition, stronger effect = higher value
Summary of the method: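 Yeast wt1 strain exposed to compounds; growth inhibition measured relative to vehicle-treated controls.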

[3] = NCI Yeast Anticancer Drug Screen. Data for the rad50EPP+ strain (AID 151);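 also: 0% = growth of vehicle-treated control cultures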; conditions: S. cerevisiae rad50 mutant strain, stronger effect = higher value
Summary of the method: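 Genetically defined yeast (rad50EPP+, DNA damage repair alteration) is grown with compound, and inhibition of growth is expressed relative to vehicle-treated controls.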

[4] = NCI Yeast Anticancer Drug Screen. Data for the mgt1 strain (AID 153); conditions: S. cerevisiae mgt1 mutant growth inhibition, stronger effect = higher value
Summary of the method: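 In the mgt1 strain, test compounds were added and growth inhibition was determined relative to vehicle-treated controls.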

[5] = NCI Yeast Anticancer Drug Screen. Data for the rad50 strain (AID 155);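 also: 0% = growth of vehicle-only cultures of the same strain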; conditions: S. cerevisiae rad50 strain growth inhibition, stronger effect = higher value
Summary of the method: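 Yeast carrying a defined DNA repair defect were exposed to test compounds, and growth was compared with vehicle-treated controls to give percent inhibition.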

[6] = NCI Yeast Anticancer Drug Screen. Data for the mec2-1 strain (AID 157); conditions: S. cerevisiae mec2-1 strain, stronger effect = higher value
Summary of the method: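 Each compound was tested on mec2-1 yeast, a strain altered in DNA damage repair or cell cycle control. Growth inhibition is reported relative to vehicle.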

[7] = NCI Yeast Anticancer Drug Screen. Data for the rad14 strain (AID 159);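 also: 0% = growth of vehicle-treated control cultures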; conditions: S. cerevisiae rad14 strain growth inhibition, stronger effect = higher value
Summary of the method: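 Yeast cells carrying a defined DNA-repair defect were exposed to compounds, and growth inhibition was calculated relative to vehicle-treated control cultures.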

[8] = NCI Yeast Anticancer Drug Screen. Data for the sgs1 mgt1 strain (AID 161);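 also: 0% = growth of cultures given vehicle only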; conditions: S. cerevisiae sgs1 mgt1 strain, stronger effect = higher value
Summary of the method: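 Genetically altered yeast, compound exposure, growth inhibition relative to vehicle.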

[9] = NCI Yeast Anticancer Drug Screen. Data for the CLN2oe strain (AID 163);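 also: 0% = growth of vehicle-only control cultures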; conditions: S. cerevisiae CLN2oe strain, stronger effect = higher value
Summary of the method: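 First, the altered yeast strain was treated with each compound; second, its growth was measured; finally, inhibition was derived by comparison with vehicle controls.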

[10] = NCI Yeast Anticancer Drug Screen. Data for the cln2 rad14 strain (AID 165);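 also: 0% = growth equal to vehicle treated cultures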; conditions: S. cerevisiae cln2 rad14 strain, stronger effect = higher value
Summary of the method: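 Test compounds were added to cln2 rad14 yeast cultures; inhibition of growth was then determined by comparison with vehicle treatment.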

[11] = NCI Yeast Anticancer Drug Screen. Data for the bub3 strain (AID 167); conditions: S. cerevisiae bub3 mutant strain, stronger effect = higher value
Summary of the method: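 Compounds were applied to a genetically altered yeast strain carrying a cell-cycle control defect. Growth inhibition was scored against vehicle-treated controls.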

[12] = NCI Yeast Anticancer Drug Screen. Data for the wt2 strain (AID 169);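 also: 0% = growth of vehicle-treated yeast cultures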; conditions: S. cerevisiae wt2 strain growth inhibition, stronger effect = higher value
Summary of the method: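 The panel's yeast strains carry defined changes in DNA repair or cell cycle genes. Each strain is grown with compound, and growth loss is scored relative to vehicle.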

[13] = NCI Yeast Anticancer Drug Screen. Data for the mlh1 strain (AID 171);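 also: 0% = growth of vehicle-treated control cultures of the same strain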; conditions: S. cerevisiae mlh1 strain growth inhibition, stronger effect = higher value
Summary of the method: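 Inhibition values reflect reduced yeast growth in the presence of compound, referenced to vehicle controls, using a strain chosen for its alteration in DNA repair or cell cycle control.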

[14] = NCI Yeast Anticancer Drug Screen. Data for the sgs1 strain (AID 173);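 also: 0% = growth of vehicle-only control cultures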; conditions: S. cerevisiae sgs1 mutant, stronger effect = higher value
Summary of the method: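 Vehicle-treated cultures served as reference for growth inhibition of a yeast strain altered in DNA damage repair or cell cycle control after compound exposure.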

[15] = NCI Yeast Anticancer Drug Screen. Data for the mlh1 rad18 strain (AID 175); conditions: S. cerevisiae mlh1 rad18 strain growth inhibition, stronger effect = higher value
Summary of the method: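 Inhibition values reflect reduced growth of mutant yeast versus vehicle-treated controls following compound exposure; the mutations affect DNA damage repair.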

[16] = NCI Yeast Anticancer Drug Screen. Data for the rad18 strain (AID 177); conditions: S. cerevisiae rad18 mutant growth inhibition, stronger effect = higher value
Summary of the method: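 Steps: expose repair-mutant yeast to compound; measure growth; express as inhibition relative to vehicle control.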

[17] = at 5.0 µM (retest, dose inferred, filed as 0.5)
[18] = at 50.0 µM (retest, dose inferred, filed as 5.0)

Measured: growth inhibition

CC1=CC(=C(c2ccc(N)cc2)c2ccc(N)cc2)C=CC1=N
inactive: [1]; at 1.2 µM 20% | [1]; at 3.7 µM 49% | [1]; at 11.0 µM 47% | [1]; at 33.0 µM 32% | [2]; at 1.2 µM 0% | [2]; at 3.7 µM -1% | [2]; at 11.0 µM 7% | [2]; at 33.0 µM 2% | [2]; at 100.0 µM 19% | [3]; at 1.2 µM 15% | [3]; at 3.7 µM 22% | [3]; at 11.0 µM 20% | [3]; at 33.0 µM 29% | [3]; at 100.0 µM 51% | [4]; at 1.2 µM -9% | [4]; at 3.7 µM 1% | [4]; at 11.0 µM -8% | [4]; at 33.0 µM 4% | [5]; at 1.2 µM -2% | [5]; at 3.7 µM 17% | [5]; [17] 21% and 1% | [5]; at 11.0 µM 17% | [5]; at 33.0 µM 7% | [5]; at 50.0 µM 32.7% and 35.3% | [6]; at 1.2 µM 7% | [6]; at 3.7 µM 2% | [6]; [17] 14% and -7% | [6]; at 11.0 µM -1% | [6]; at 33.0 µM -6% | [6]; at 50.0 µM 58.7% and 12.3% | [7]; at 1.2 µM -9% | [7]; at 3.7 µM 0% | [7]; at 11.0 µM -4% | [7]; at 33.0 µM -4% | [8]; [17] 15% and 2% | [8]; [18] 30% and 50% | [8]; at 50.0 µM 59.5% and 48.1% | [9]; at 1.2 µM 22% | [9]; at 3.7 µM 43% | [9]; at 11.0 µM 39% | [9]; at 33.0 µM 23% | [10]; [17] 1% and -1% | [10]; [18] 42% and 61% | [10]; at 50.0 µM 34% and -84.5% | [11]; at 1.2 µM -12% | [11]; at 3.7 µM 8% | [11]; [17] 18% and -1% | [11]; at 11.0 µM 8% | [11]; at 33.0 µM 12% | [11]; at 50.0 µM 58.8% and 24.9% | [12]; at 1.2 µM -18% | [12]; at 3.7 µM -13% | [12]; at 11.0 µM -12% | [12]; at 33.0 µM -6% | [13]; at 1.2 µM 1% | [13]; at 3.7 µM -4% | [13]; at 11.0 µM 1% | [13]; at 33.0 µM -3% | [14]; at 1.2 µM 11% | [14]; at 3.7 µM 18% | [14]; at 11.0 µM 4% | [14]; at 33.0 µM 11% | [15]; [17] 9% and -3% | [15]; at 50.0 µM 66% and 61.9% | [16]; at 1.2 µM 6% | [16]; at 3.7 µM 4% | [16]; at 11.0 µM -22% | [16]; at 33.0 µM 9%
38% (inactive) and 93% (active): [5]; [18]
54% (inactive) and 75% (active): [15]; [18]
active: [1]; at 100.0 µM 91% | [4]; at 100.0 µM 76% | [5]; at 100.0 µM 82% | [6]; [18] 89% and 80% | [6]; at 100.0 µM 73% | [7]; at 100.0 µM 74% | [9]; at 100.0 µM 78% | [11]; [18] 90% and 76% | [11]; at 100.0 µM 88% | [12]; at 100.0 µM 94% | [13]; at 100.0 µM 81% | [14]; at 100.0 µM 77% | [16]; at 100.0 µM 81%

O=C1C=C(Cl)C(=O)N1c1cccc(Cl)c1
inactive: [1]; at 1.2 µM 6% | [2]; at 1.2 µM 12% | [3]; at 1.2 µM 41% | [4]; at 1.2 µM -3% | [4]; at 3.7 µM 67% | [5]; at 1.2 µM 11% | [6]; at 1.2 µM -6% | [6]; at 3.7 µM 63% | [6]; [17] 8% | [7]; at 1.2 µM 34% | [8]; [17] 11% | [9]; at 1.2 µM -13% | [9]; at 3.7 µM 33% | [10]; [17] 3% | [11]; at 1.2 µM 55% | [11]; [17] 65%
active: [1]; at 3.7 µM 89% | [1]; at 11.0 µM 99% | [1]; at 33.0 µM 99% | [1]; at 100.0 µM 99% | [2]; at 3.7 µM 97% | [2]; at 11.0 µM 100% | [2]; at 33.0 µM 99% | [2]; at 100.0 µM 100% | [3]; at 3.7 µM 96% | [3]; at 11.0 µM 99% | [3]; at 33.0 µM 99% | [3]; at 100.0 µM 99% | [4]; at 11.0 µM 99% | [4]; at 33.0 µM 99% | [4]; at 100.0 µM 100% | [5]; at 3.7 µM 86% | [5]; [17] 87% | [5]; at 11.0 µM 99% | [5]; at 33.0 µM 99% | [5]; [18] 97% | [5]; at 50.0 µM 99.5% | [5]; at 100.0 µM 99% | [6]; at 11.0 µM 99% | [6]; at 33.0 µM 100% | [6]; [18] 99% | [6]; at 50.0 µM 99.6% | [6]; at 100.0 µM 99% | [7]; at 3.7 µM 97% | [7]; at 11.0 µM 100% | [7]; at 33.0 µM 100% | [7]; at 100.0 µM 100% | [8]; [18] 99% | [8]; at 50.0 µM 99.5% | [9]; at 11.0 µM 99% | [9]; at 33.0 µM 99% | [9]; at 100.0 µM 99% | [10]; [18] 98% | [10]; at 50.0 µM 99.4% | [11]; at 3.7 µM 93% | [11]; at 11.0 µM 99% | [11]; at 33.0 µM 99% | [11]; [18] 98% | [11]; at 50.0 µM 99.5% | [11]; at 100.0 µM 100%
